# Laboratory results published in article PMC5540273 (PLoS ONE, 2017).
# Like-named read-outs stand apart in the source and are kept apart here.
# Legend:
# DMPK2 = system: T1, DMPK2; details: concentration: 1 μM, replicates: in singlicate; n = 1
# T1 construct: gene CDC42BPG
# DMPK = details: concentration: 1 μM, replicates: in singlicate; n = 1
# DRAK1 = system: T2, DRAK1; details: concentration: 1 μM, replicates: in singlicate; n = 1
# T2 construct: gene STK17A
# DRAK2 = system: T3, DRAK2; details: concentration: 1 μM, replicates: in singlicate; n = 1
# T3 construct: gene STK17B
# DYRK1A = details: concentration: 1 μM, replicates: in singlicate; n = 1
# DYRK1B = details: n = 1
# DYRK2 = details: concentration: 1 μM, replicates: in singlicate; n = 1
# EGFR = details: concentration: 1 μM, replicates: in singlicate; n = 1
# EIF2AK1 = details: concentration: 1 μM, replicates: in singlicate; n = 1
# EPHA1 = details: concentration: 1 μM, replicates: in singlicate; n = 1
# [1] = concentration: 1 μM, replicates: in singlicate
# 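Note: KINOMEscan kinase panel screen.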
Structure (SMILES),%Inh (DMPK2) [%],%Inh (DMPK) [%],%Inh (DRAK1) [%],%Inh (DRAK2) [%],%Inh (DYRK1A) [%],%Inh (DYRK1B; [1]) [%],%Inh (DYRK2) [%],%Inh (EGFR) [%],%Inh (EIF2AK1) [%],%Inh (EPHA1) [%],%Inh (DYRK1B; 1 µM) [%]
COC(=O)C(Cc1ccccc1)NC(=O)NC1CCN(c2ccnc(Nc3ccc(F)cc3)n2)C1 (stereo not drawn) [GSK1379714],0,0,0,0,10,10,0,31,0,7,–
CNc1cc(-c2ccc3c(N)n[nH]c3c2)nc(N)n1 [GSK2224810],10,0,95.3,77,64,43,90,17,0,9,–
CS(=O)(=O)CCNCc1nc(-c2ccc3ncnc(Nc4ccc(OCc5ccccc5)c(Cl)c4)c3c2)cs1.Cl [GW582764],0,0,4,0,19,0,0,–,0,8,–
COc1cccc(NC(=O)Nc2ccc(C)c(-c3ccc(C(=O)Nc4ccncc4)cc3)c2)c1 [GSK1398474],5,0,0,9,9,43,22,17,7,20,–
Cc1ccc(-c2nc(Nc3ccncc3)c3ccccc3n2)s1 [GSK189015],13,0,5,0,28,3,27,25,0,16,–
COc1cc2ncnc(Nc3cccc(Br)c3)c2cc1OC.Cl [GI230329],5,6,34,0,15,0,21,–,47,18,–
Fc1ccc(-c2nc[nH]c2-c2ccncc2)cc1 [SB-217360],71,0,0,0,6,0,33,31,0,0,–
Fc1ccc(-c2nc3n(c2-c2ccncc2)CCS3)cc1 [GI98581],82,16,0,0,15,13,24,32,0,8,–
CC(C)c1cc(-c2ccc3c(N)n[nH]c3c2)nc(N)n1 [GSK2250882],0,1,98.4,0,28,0,78,17,12,2,–
CS(=O)(=O)Cc1ccc(Nc2nccc(-c3c(-c4cccc(NC(=O)C5CCCCC5)c4)nn4ncccc34)n2)cc1 [GSK350559],35,0,0,0,26,–,5,68,22,6,0
COc1cccc(CNC(=O)NC2CCN(c3ccnc(Nc4ccc(F)cc4)n3)C2)c1 (stereo not drawn) [GSK1379723],0,0,0,0,39,5,4,21,0,12,–
CSc1ccc(-c2nc3n(c2-c2ccncc2)CCC3)cc1 [SKF-105561],0,0,1,0,3,0,0,7,0,12,–
CC(=O)c1c(C)c2cnc(Nc3ccn(C)n3)nc2n(C2CCCC2)c1=O,1,0,0,0,13,0,0,5,0,4,–
Cc1ccc(NC(=O)c2ccc(Cl)cc2)cc1-c1ccc(C(=O)Nc2ccncc2)cc1 [GSK1398467],0,0,5,0,4,0,0,33,0,19,–
Cc1ccc(NC(=O)Nc2ccc(Cl)cc2)cc1-c1ccc(C(=O)Nc2ccncc2)cc1 [GSK1398472],63,0,3,0,19,0,0,24,0,12,–
CCCCc1nn2ncccc2c1-c1ccnc(NC2CC2)n1 [GW684374],0,0,0,0,12,3,6,26,0,11,–
CN1c2ccc(-c3ccc(C(N)=O)cc3)cc2-c2[nH]ncc2S1(=O)=O,0,0,52,15,34,24,0,0,0,8,–
